In PubChem BioAssay AID1159580 (chemical genetic matrix, 2015):
“And” between values parts separate entries of the source, which are not always exact repeats. Equal entries are not always repeated. In all, about 5,500 compounds went through this assay and about 2,000 (36%) were called active. About 18% were inconclusive and are not listed. No stated cut-off is given here; in the data, active means normalized growth mostly below about 0.91 (no sharp cut-off); inconclusive means no clear call, values can overlap the other calls; inactive means mostly above about 0.92. Some of the results follow.

Assay: chemical genetic growth profiling, strain panel (AID 1159580);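 further: tested at 20 µM; growth read once vehicle control cultures reached saturation at 30 °C; 1 = growth at the plate median or of vehicle wells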
Conditions: S. cerevisiae deletion strains, growth OD

Measured: normalized growth

CN1CCN(C(c2ccccc2)c2ccccc2)CC1
inactive: locus YAL013W, strain DEP1, stronger effect = lower value 0.996 | locus YAL021C, strain ccr4, stronger effect = lower value 0.973 | locus YAL026C, strain drs2, stronger effect = lower value 0.988 | locus YAL030W, strain snc1, stronger effect = lower value 0.996 | locus YBL061C, strain skt5, stronger effect = lower value 0.993 | locus YBR009C, strain hhf1, stronger effect = lower value 1.01 | locus YBR021W, strain FUR4, stronger effect = lower value 0.998 | locus YBR023C, strain chs3, stronger effect = lower value 0.985 | locus YBR171W, strain sec66, stronger effect = lower value 0.975 | locus YBR229C, strain ROT2, stronger effect = lower value 1.01 | locus YBR231C, strain swc5, stronger effect = lower value 0.966 | locus YBR279W, strain paf1, stronger effect = lower value 0.995 | locus YCL011C, strain gbp2, stronger effect = lower value 0.998 | locus YCL016C, strain dcc1, stronger effect = lower value 0.973 | locus YCL029C, strain bik1, stronger effect = lower value 0.973 | locus YCL069W, strain vba3, stronger effect = lower value 0.995 | locus YCR088W, strain abp1, stronger effect = lower value 0.983 | locus YDL005C, strain med2, stronger effect = lower value 0.969 | locus YDL035C, strain GPR1, stronger effect = lower value 0.984 | locus YDL040C, strain nat1, stronger effect = lower value 0.98 | locus YDL074C, strain BRE1, stronger effect = lower value 0.993 | locus YDL101C, strain DUN1, stronger effect = lower value 1 | locus YDL134C, strain PPH21, stronger effect = lower value 1.01 | locus YDL185W, strain tfp1, stronger effect = lower value 0.942 | locus YDL192W, strain arf1, stronger effect = lower value 0.971 | locus YDR001C, strain nth1, stronger effect = lower value 1.02 | locus YDR069C, strain doa4, stronger effect = lower value 0.964 | locus YDR101C, strain arx1, stronger effect = lower value 0.988 | locus YDR137W, strain rgp1, stronger effect = lower value 0.994 | locus YDR150W, strain NUM1, stronger effect = lower value 0.989 | locus YDR159W, strain sac3, stronger effect = lower value 0.991 | locus YDR162C, strain NBP2, stronger effect = lower value 1.01 | locus YDR195W, strain ref2 0.958 | locus YDR297W, strain sur2, stronger effect = lower value 0.996 | locus YDR318W, strain mcm21, stronger effect = lower value 0.969 | locus YDR334W, strain swr1, stronger effect = lower value 0.977 | locus YDR335W, strain msn5, stronger effect = lower value 0.994 | locus YDR388W, stronger effect = lower value 0.966 | locus YDR392W, strain spt3, stronger effect = lower value 0.915 | locus YDR502C, strain sam2, stronger effect = lower value 0.978 | locus YEL003W, strain gim4, stronger effect = lower value 0.984 | locus YEL037C, strain rad23, stronger effect = lower value 0.988 | locus YEL061C, strain CIN8 (second series), stronger effect = lower value 0.997 | locus YEL061C, strain CIN8, stronger effect = lower value 0.975 | locus YER015W, strain faa2, stronger effect = lower value 0.979 | locus YER016W, strain bim1, stronger effect = lower value 0.971 | locus YER110C, stronger effect = lower value 0.973 | locus YER111C, strain swi4, stronger effect = lower value 0.983 | locus YER155C, strain BEM2 (second series), stronger effect = lower value 0.932 | locus YER155C, strain BEM2, stronger effect = lower value 1 | locus YER167W, strain BCK2, stronger effect = lower value 0.997 | locus YFR010W, strain ubp6, stronger effect = lower value 0.99 | locus YGL078C, strain dbp3, stronger effect = lower value 0.989 | locus YGL086W, strain mad1, stronger effect = lower value 0.983 | locus YGL167C, strain pmr1, stronger effect = lower value 0.98 | locus YGL173C, strain kem1, stronger effect = lower value 0.979 | locus YGL227W, strain vid30, stronger effect = lower value 0.968 | locus YGL240W, strain doc1, stronger effect = lower value 1.01 | locus YGL248W, strain PDE1, stronger effect = lower value 1 | locus YGL253W, strain hxk2, stronger effect = lower value 0.985 | locus YGR078C, strain PAC10, stronger effect = lower value 0.998 | locus YGR135W, strain pre9, stronger effect = lower value 0.979 | locus YGR229C, strain SMI1, stronger effect = lower value 1.03 | locus YGR252W, strain gcn5, stronger effect = lower value 1.03 | locus YHR013C, strain ard1, stronger effect = lower value 0.902 | locus YHR027C, strain rpn1, stronger effect = lower value 0.985 | locus YHR030C, strain SLT2, stronger effect = lower value 0.995 and 0.998 | locus YHR079C, strain IRE1 (second series), stronger effect = lower value 0.969 | locus YHR079C, strain IRE1, stronger effect = lower value 0.992 | locus YHR094C, strain hxt1, stronger effect = lower value 0.965 | locus YHR129C, strain ARP1, stronger effect = lower value 0.999 | locus YHR142W, strain chs7, stronger effect = lower value 1 | locus YHR200W, strain rpn10, stronger effect = lower value 0.966 | locus YIL066C, strain RNR3, stronger effect = lower value 1 | locus YIL073C, strain SPO22, stronger effect = lower value 0.965 | locus YIL125W, strain kgd1, stronger effect = lower value 0.981 | locus YIR030C, strain dcg1, stronger effect = lower value 0.967 | locus YJL092W, strain hpr5, stronger effect = lower value 0.991 | locus YJL095W, strain BCK1 (second series), stronger effect = lower value 0.993 | locus YJL095W, strain BCK1, stronger effect = lower value 0.966 and 0.998 | locus YJL115W, strain asf1, stronger effect = lower value 0.996 | locus YJL129C, strain trk1, stronger effect = lower value 0.968 | locus YJL134W, strain LCB3, stronger effect = lower value 0.997 | locus YJL154C, strain vps35, stronger effect = lower value 0.999 | locus YJL164C, strain tpk1, stronger effect = lower value 1.02 | locus YJL166W, strain qcr8, stronger effect = lower value 1.01 | locus YJL168C, strain set2, stronger effect = lower value 0.968 | locus YJL187C, strain SWE1 (second series), stronger effect = lower value 0.999 | locus YJL187C, strain SWE1, stronger effect = lower value 0.994 | locus YJR043C, strain POL32, stronger effect = lower value 1.01 | locus YJR066W, strain TOR1, stronger effect = lower value 0.994
